Test results from PubChem BioAssay (EPA / NIEHS).
Active and inactive are the calls of the source. Rule for the calls: active = hit-call score of the fitted dose curve at least 0.9, where 1 is the maximum; inactive = score below 0.9.

Test: BSK_BT_Bcell_Proliferation: Viability Assessment in the BioMAP Diversity Plus: BT Assay for B cell Proliferation (AID 2284227)
Conditions: primary human B cells with PBMC
Experimental: BSK_BT is a cell-based, multiplexed-readout assay that uses B cell and peripheral blood mononuclear cells, a human vascular primary cell co-culture, with measurements taken at 24 hours after chemical dosing in a microplate: 96-well plate.BSK_BT_Bcell_Proliferation is an assay component measured in the BSK_BT assay. It measures protein content, a form of viability reporter, as detected with absorbance signals by Sulforhodamine staining technology.Data from the assay component BSK_BT_Bcell_Proliferation was analyzed at the endpoint, BSK_BT_Bcell_Proliferation, in the positive analysis fitting direction relative to DMSO as the negative control and baseline of activity. Using a type of viability reporter, gain or loss-of-signal activity can be used to understand cellular changes in viability. To generalize the intended target to other relatable targets, this assay endpoint is annotated to the 'cell cycle' intended target family, where the subfamily is 'proliferation'.
The levels of cell surface (or secreted, indicated by the prefix "s") biomarker endpoints were measured by ELISA. Overt cytotoxicity to cells in confluent adherent cultures (all systems other than the BT system) was assessed by measuring total protein levels using sulforhodamine B (SRB) staining in parallel cultures at the time of biomarker measurements, indicated as SRB endpoints. For proliferation assays for adherent cell types, individual cell types are cultured at sub-confluence and relative cell numbers quantified by SRB staining at time points optimized for each system (48 h: 3C and CASM3C systems; 72 h: BT and HDF3CGF systems; 96 h: SAg system). SRB was performed by staining cells with 0.1% SRB after fixation with 10% TCA and reading wells at 560 nm.Viability and proliferation of PBMC (T cells) was quantified by Alamar Blue reduction for the SAg and BT systems. For PBMC viability (referred to as PBMC Cytotoxicity within the assay endpoint names), cells were plated (75,000/well in a 96-well plate) and then chemical samples added for 1 h before addition of activators, SEB and TSST-1 (20 ng/mL final concentration each). Cells were incubated for 90 h. Then, Alamar Blue (20 uL/well) (Invitrogen, Cat DAL1100) was added for 6 h, and the plates were read with a fluorescence microplate reader at 546/580 nm (excitation/emission). For PBMC proliferation, cells were plated and activated as above but incubated for only 16 h prior to addition of Alamar Blue. Plates were read after 6 h.

Structure (SMILES)	outcome	AC50
CC(C)Oc1ccccc1O	inactive	
CC(C)c1ccc(C(C)C)cc1	inactive	
CCCCC/C=C/C=C/C=O		20.1 µM (active)
c1ccc2c(c1)c1cccc3ccc4cccc2c4c31	inactive	
CCc1c(C)cc(N)c(CC)c1N	inactive	
CCCCCCCCCC=O	inactive	
CNC[C@H](O)c1cccc(O)c1	inactive	
CCCCCCCCC=O	inactive	
CC1CCC(C(C)CS)CC1S (configuration not stated)	inactive	
CCCCC(CC)COCCC#N (configuration not stated)	inactive	
C#C[C@]1(O)CC[C@H]2[C@@H]3CCC4=Cc5oncc5C[C@]4(C)[C@H]3CC[C@@]21C		33.1 µM (active)
CCCCCCCCCCCCCCCCCC(=O)OCC(CC)CCCC (configuration not stated)	inactive	
CC(=O)O[C@]1(C(C)=O)CC[C@H]2[C@@H]3C[C@H](C)C4=CC(=O)CC[C@]4(C)[C@H]3CC[C@@]21C	inactive	
CCn1c2ccccc2c2cc(N)ccc21		13.1 µM (active)
Cc1ccc2n[nH]nc2c1	inactive	
CC(C)(COC(=O)c1ccccc1)COC(=O)c1ccccc1	inactive	
Cc1ccc(O)c(C(C)(C)C)c1	inactive	
COC(=O)c1ccc(C)cc1	inactive	
C=C[Si](OCC)(OCC)OCC	inactive	

Structure (SMILES)	outcome	AC50
O=[N+]([O-])c1cc(C(F)(F)F)ccc1Cl	inactive	
O=C(O)c1cn(C2CC2)c2cc(N3CCNCC3)c(F)cc2c1=O	inactive	
c1ccc2sc(SN(C3CCCCC3)C3CCCCC3)nc2c1	inactive	
Nc1cc([N+](=O)[O-])ccc1Cl	inactive	
O=C=NC1CCC(CC2CCC(N=C=O)CC2)CC1 (configuration not stated)		31.2 µM (active)
C=C(C)C(=O)O[C@H]1C[C@@H]2CC[C@@]1(C)C2(C)C	inactive	
O=P(c1ccccc1)(c1ccccc1)c1ccccc1	inactive	
BrC1CCC(Br)C(Br)CCC(Br)C(Br)CCC1Br (configuration not stated)		28.4 µM (active)
N#Cc1ccc(CC(=NNC(=O)Nc2ccc(OC(F)(F)F)cc2)c2cccc(C(F)(F)F)c2)cc1	inactive	
CCCCC(CC)COC(=O)/C=C\C(=O)OCC(CC)CCCC (configuration not stated)		20 µM (active)
CC(=O)/C=C/C1=C(C)CCCC1(C)C	inactive	
O=C(O)c1cn(-c2ccc(F)cc2)c2cc(N3CCNCC3)c(F)cc2c1=O	inactive	
O=C1CCCCCCCCCCCCCCO1		34.9 µM (active)
Cc1ccc(Nc2ccc(O)c3c2C(=O)c2ccccc2C3=O)cc1	inactive	
O=C1OC2(c3cc(Br)c(O)c(Br)c3Oc3c2cc(Br)c(O)c3Br)c2c(Cl)c(Cl)c(Cl)c(Cl)c21	inactive	
CC(=O)Nc1ccccc1O	inactive	
CC1COc2ccccc2N1C(=O)C(Cl)Cl (configuration not stated)		14.1 µM (active)
CN(CCOc1ccc(CC2SC(=O)NC2=O)cc1)c1ccccn1 (configuration not stated)	inactive	
